Screening data as filed in PubChem BioAssay.
JMJD2C inh: inhibitors of GASC-1 histone demethylase, primary screen, biochemical, fluorescence, DELFIA europium. inhibition, % at 2.35 µM. 0.069% of 330,000 active. Lysine-specific demethylase 4C (Homo sapiens), Q9H3R0. GST-JMJD2C(1-420) H3K9me3 demethylation;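 active means more than half of a compound's replicate wells show inhibition beyond 50%, single wells judged on their own value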;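 further: signal counts dimethyl H3K9 product captured on neutravidin plate; 0% = median of DMSO wells and 100% = 0.3 times that DMSO median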
KLK7 zymogen act: proKLK7 zymogen activators, primary screen, biochemical, fluorescence intensity | Kallikrein-7 (Homo sapiens), P49862 | purified proKLK7, EDANS-DABCYL substrate fluorescence; 100% is mature enzyme control, 0% vehicle | 0.9% of 370,000 active | activation, % at 7 µM;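 active means activation above the mean of all tested compounds plus 3 SD, computed per campaign excluding outliers beyond control limits, cut at about 13% in these data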
Target sequence (P49862 whole entry, looked up): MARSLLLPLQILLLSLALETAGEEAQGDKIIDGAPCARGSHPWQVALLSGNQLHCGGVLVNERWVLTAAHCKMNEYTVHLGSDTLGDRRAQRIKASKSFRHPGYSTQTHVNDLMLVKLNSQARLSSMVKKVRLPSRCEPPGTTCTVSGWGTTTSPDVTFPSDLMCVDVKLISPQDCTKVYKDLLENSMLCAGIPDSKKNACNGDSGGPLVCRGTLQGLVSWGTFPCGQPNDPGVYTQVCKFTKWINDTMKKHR
NR1D1 modulator: modulators of Rev-erb alpha DNA binding, primary screen, biochemical, FITC-DNA, fluorescence polarization, uHTS; AID 1259318, 2017; 0.79% of 370,000 active; Rev-erbα–FITC-DNA binding, 90 min; activity, % at 10 µM; Nuclear receptor subfamily 1 group D member 1 (Homo sapiens), P20393;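 active means activity above about 14%, limit read from the data; passing the limit was not always enough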;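 further: 0% = DMSO wells with 35 nM protein and 100% = DMSO wells with 750 nM protein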
PP5 inh: PP5 phosphatase inhibitors, primary screen, biochemical, fluorescence; Serine/threonine-protein phosphatase 5 (Homo sapiens), P53041; purified PP5c, OMFP substrate fluorescence; inhibition, % at 6.7 µM; 0.18% of 320,000 active; AID 1987, 2009;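 active means inhibition above the campaign's mean inhibition across all tested compounds plus 3 SD, cut at about 9.5% in these data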;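 further: 0% = DMSO only and 100% = 100 µM cantharidin control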
PP1 inh: PP1-alpha phosphatase inhibitors, primary screen, counter-screen for PP5 inhibitor project, biochemical, fluorescence, OMFP substrate, single point; Serine/threonine-protein phosphatase PP1-alpha catalytic subunit (Homo sapiens), P62136; purified PP1alpha; inhibition, % at 6.7 µM; 0.9% of 320,000 active; AID 2235, 2010;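 active means inhibition above the mean inhibition of all tested compounds plus 3 SD, computed separately for each screening campaign, cut at about 15% in these data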
Target sequence (P62136 whole entry, looked up): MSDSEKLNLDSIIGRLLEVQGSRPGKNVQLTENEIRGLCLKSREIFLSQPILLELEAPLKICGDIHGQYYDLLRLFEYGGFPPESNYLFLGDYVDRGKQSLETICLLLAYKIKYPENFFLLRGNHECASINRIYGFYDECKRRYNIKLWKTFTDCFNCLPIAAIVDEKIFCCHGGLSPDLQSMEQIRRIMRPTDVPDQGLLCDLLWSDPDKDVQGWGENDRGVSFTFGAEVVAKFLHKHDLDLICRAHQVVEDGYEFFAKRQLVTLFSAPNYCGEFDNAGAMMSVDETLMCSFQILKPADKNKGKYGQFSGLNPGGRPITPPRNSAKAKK
PG9 binder: binders of HIV-1 gp120 antibody PG9, primary screen, biochemical, TR-FRET | AID 624416, 2012 | 0.43% of 360,000 active | inhibition, % at 6.7 µM | HIV-1 gp120 / PG9 antibody interaction | TR-FRET gp120-PG9 antibody binding; in the data active means inhibition above about 8.5%
Rev-erbA confirm: modulators of Rev-erb alpha DNA binding, confirmation, biochemical, FITC-DNA, fluorescence polarization, single point; shares compounds with NR1D1 modulator; 90 min; activation, % at 25 µM; 61% of 3,000 active;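 active means activation at or above a set limit, or at least 3 SD above the negative control mean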;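 further: 0% = 35 nM protein with DMSO and 100% = 750 nM protein high control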
RORg counter: modulation of RORgamma DNA binding, dose response, counter-screen for Rev-erb alpha modulator project, biochemical, fluorescence polarization, FITC-DNA. IC50, µM. purified RORgamma protein-FITC-DNA binding. 8% of 910 active. shares compounds with NR1D1 modulator;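 active means Compounds whose fitted half-maximal concentration for disrupting protein-DNA binding is below 10 micromolar; the record names Rev-erb in its text, so the target is in doubt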
Numbers without * were called inactive; i = inactive; nt = no result given. Sampled rows, rich in hits. Any-hit rate of the full collection: about 2.8%.

SMILES	JMJD2C inh	KLK7 zymogen act	NR1D1 modulator	PP5 inh	PP1 inh	PG9 binder	Rev-erbA confirm	RORg counter
COc1cccc(/C=C/C(=O)OCC(=O)c2ccc(S(=O)(=O)N3CCCCC3)cc2)c1OC	9	1	6	1	15	-4	nt	nt
CC(=O)c1ccc(N2CCN(S(=O)(=O)c3ccc4c(c3)CCC(=O)N4)CC2)cc1	nt	1	2	nt	nt	1	nt	nt
COc1ccc(N/C=C/C(=O)c2ccc(OC)c(OC)c2)cc1	-19	3	-6	0	-4	-1	nt	nt
CCOc1ccc(S(=O)(=O)c2c[nH]c3ccc(C)cc3c2=O)cc1	4	0	31*	-1	-1	-1	20*	nt
CCN1/C(=C/C=C/c2oc3ccc(-c4ccccc4)cc3[n+]2CC)Oc2ccc(-c3ccccc3)cc21	8	0	139*	-49	11	0	135*	i
C=CCCC1CN(Cc2ccc(OC)cc2)S(=O)(=O)c2c(cccc2N2CCCCC2)O1 (centres undefined)	nt	0	-2	nt	nt	0	nt	nt
C#CCOCCOCCOCCNc1nc(N2CCN(C(=O)[C@H]([C@@H](C)CC)n3cc([C@@H](N)Cc4ccc(O)cc4)nn3)CC2)nc(N2CCN(C(=O)[C@H](Cc3cc4ccccc4[nH]3)n3cc([C@@H](N)C(C)CC)nn3)CC2)n1 (some centres undefined)	-26	nt	nt	3	11	nt	nt	nt
Oc1c(C=Nc2cccc3cccnc23)sc2ccccc12	-6	0	26*	2	3	-6	36*	>40
c1ccc(Cn2ccc3ccc(-c4ccc5ccn(Cc6cccc(-c7ccsc7)c6)c5c4)cc32)cc1	nt	-1	31*	nt	nt	nt	17*	nt
Nc1ncnc2c1ncn2[C@@H]1O[C@H](C(=O)N[C@@H](CCc2ccccc2)C(=O)N2CCN(C(=O)N3CCOCC3)CC2)[C@@H](O)[C@H]1O	nt	0	3	nt	nt	-1	nt	nt
O=C(OCC(=O)N1CCN(S(=O)(=O)c2ccc(Cl)cc2)CC1)c1cc(Br)ccc1O	0	-1	121*	1	-5	1	80*	i
O=C(CSc1nnc(SCc2cccc3ccccc23)s1)Nc1ccccc1-c1ccccc1	nt	0	1	nt	nt	nt	nt	nt
COC(=O)c1ccc(COc2ccc3c4c(c(=O)oc3c2)CCC4)o1	0	-1	34*	-2	-3	1	1	nt
O=[N+]([O-])c1ccc2c(c1)Cc1cc(F)ccc1-2	nt	0	70*	nt	nt	4	61*	>40
Fc1ccccc1Cn1ccc2ccc(-c3ccc4ccn(Cc5ccccc5F)c4c3)cc21	nt	-4	1	nt	nt	nt	nt	nt
Cc1cc(C(F)(F)F)c2c(N)c(C(=O)Nc3cc(C)on3)sc2n1	-1	1	86*	2	4	0	60*	>40
CCCCN1C[C@@H](COCc2ccccc2)Oc2cccc(F)c2S1(=O)=O	nt	0	17*	nt	nt	nt	0	nt
CC(=O)Nc1ccc(NC(=O)c2ccc(COc3ccccc3)cc2)cc1	3	-1	-2	3	0	-1	nt	nt
COc1ccc(CCn2c(=N)c(C(=O)NCCN3CCOCC3)cc3c(=O)n4ccccc4nc32)cc1OC	-7	-1	-1	-1	2	-1	nt	nt
CSc1ccccc1NC(=O)C1=CC(c2cccs2)=NS(=O)(=O)N1C	14	0	4	4	1	-3	nt	nt
Cc1ccc2[nH]c(=O)c3cc(C(=O)N(C)C4CCCCC4)sc3c2c1	6	-1	21*	1	-2	1	-1	nt
Cc1ccccc1C(=O)N=c1ccn(-c2nc3ccccc3nc2NS(=O)(=O)c2ccc(F)cc2)cc1	-10	0	35*	1	0	-5	92*	>40
O=C(Nc1nc(-c2cc3ccccc3oc2=O)cs1)c1ccc(Br)o1	1	1	54*	0	1	0	31*	nt
CCOc1ccc(-n2c([S-])c(C(=O)Nc3ccc(S(=O)(=O)N4CCOCC4)cc3)[n+]3cc(C(N)=O)ccc23)cc1	-1	-1	91*	2	5	-1	43*	>40
CC(C)(C)OC(=O)[C@H](Cc1ccccc1)NC(=O)c1ncn2c1c(=O)[nH]c1ccc(Br)cc12	nt	-1	168*	nt	nt	8	-3	nt
SMILES	JMJD2C inh	KLK7 zymogen act	NR1D1 modulator	PP5 inh	PP1 inh	PG9 binder	Rev-erbA confirm	RORg counter
C=CCOC(=O)C(C#N)c1nc2ccccc2nc1N1CCN(c2ccccc2OC)CC1 (centres undefined)	-6	-1	-2	0	4	-2	nt	nt
COc1ccc(-c2cc(C(F)(F)F)n3ncc(C(=O)NCC4CCCO4)c3n2)cc1OC (centres undefined)	3	-1	28*	0	-3	0	31*	nt
CSc1nc2n(n1)C(c1ccccn1)C1=C(CC(C)(C)CC1=O)N2 (centres undefined)	20	-4	-2	-1	2	1	nt	nt
Oc1ccc(N=Nc2ccccc2C(F)(F)F)c2cccnc12	-11	0	23*	0	10	-3	5	nt
O=C(N[C@@H](Cc1cccnc1)C(=O)N1CCC[C@H]1C(=O)NCCc1ccccc1Cl)c1ccc(Cl)c(Cl)c1	nt	1	2	nt	nt	0	nt	nt
Cc1ccc(-c2oc3ncnc(N)c3c2-c2ccc(C)cc2)cc1	-6	0	20*	2	-2	6	8	nt
Cc1cc(-c2csc3nc[nH]c(=S)c23)cc(C)c1C	3	1	61*	1	6	0	62*	>40
Brc1cc2ccccc2[n+](Cc2ccccc2)c1	-7	0	5	2	-3	-1	nt	nt
COc1ccc(CN2C(=O)[C@]3(NCCc4c3[nH]c3ccc(OC)cc43)c3cc(Br)ccc32)cc1	nt	0	2	nt	nt	nt	nt	nt
O=c1oc(C2(O)CCCCC2)cc2ccccc12	43	0	8	nt	nt	-1	nt	nt
CCN(CC)C(=O)CSc1nc(-c2ccccc2)ccc1C#N	13	0	1	2	5	-1	nt	nt
COc1ccccc1C(=O)Nc1nc(-c2ccc(S(=O)(=O)N3CCOCC3)cc2)cs1	-10	-13	43*	2	4	1	29*	nt
Cc1c(N2C(=O)/C(=C\c3ccc(N(C)C)cc3)N(C)C2=S)c(=O)n(-c2ccccc2)n1C	5	1	25*	8	16*	-19	20*	nt
